Experimental findings from a collection of fitness landscapes (doi:10.1126/science.1257360) are described below.

B1: PhoQ; a variant is named by its letters at X, in order, P23837 (parent)
chain: MKKLLRLFFPLSLRVRFLLATAAVVLVLSLAYGMVALIGYSVSFDKTTFRLLRGESNLFYTLAKWENNKLHVELPENIDKQSPTMTLIYDENGQLLWAQRDVPWLMKMIQPDWLKSNGFHEIEADVNDTSLLLSGDHSIQQQLQEVREDDDDAEMTHSVAVNVYPATSRMPKLTIVVVDTIPVELKSSYMVWSWFIYVLSANLLLVIPLLWVAAWWSLRPIEALAKEVRELEEHNRELLNPATTRELTSLVRNLNRLLKSERERYDKYRTTLTDLTHSLKTPLXXLQXXLRSLRSEKMSVSDAEPVMLEQISRISQQIGYYLHRASMRGGTLLSRELHPVAPLLDNLTSALNKVYQRKGVNISLDISPEISFVGEQNDFVEVMGNVLDNACKYCLEFVEISARQTDEHLYIVVEDDGPGIPLSKREVIFDRGQRVDTLRPGQGVGLAVAREITEQYEGKIVAGESMLGGARMEVIFGRQHSAPKDE

The full ranking holds about 140,000 sequences; the median of “enrichment ratio after two sorts for PhoP signalling” is about 0, and the highest 2% start at about 11. Many of the other results were omitted from the sample, so the highest values are more common in it than they were.

Variants of B1 are the subject of this assay. Kind of assay: enrichment ratio after two sorts for PhoP signalling (ratio (wild type AVST 3.29)); higher = more functional. The settings on record: with PhoP (E. coli).
Take IKVK: the enrichment ratio was no more than 0.25.
Next, LLGD: no more than 0.25; MVLD: no more than 0.25; RQIY: no more than 0.25.
For the variant GNSC, the enrichment ratio stood at 12.1.
As for GTSC, the enrichment ratio was no more than 0.25.
On to GQSC, for which the enrichment ratio is no more than 0.25.
On to WNPE, for which the enrichment ratio was no more than 0.25.
For EPTS, the enrichment ratio is no more than 0.25.
Next, SQPA: no more than 0.25; HECT: 26.3.
Take HELT: the enrichment ratio is no more than 0.25.
Turning to EECT, the enrichment ratio is no more than 0.25.
Regarding VECT, the enrichment ratio is 12.
In the case of TCCT, the enrichment ratio stood at 7.4.
For the variant QECT, the enrichment ratio came out at 6.99.
As for IECT, the enrichment ratio came out at 16.6.
NECT: the enrichment ratio amounted to 14.1.
Regarding IQCT, the enrichment ratio is no more than 0.25.
For the variant HEAT, the enrichment ratio is no more than 0.25.
Take YWCT: the enrichment ratio is no more than 0.25.
VFCT: the enrichment ratio is no more than 0.25.
Consider REDM, for which the enrichment ratio was no more than 0.25.
As to DVPV, the enrichment ratio was no more than 0.25.
On to MSTY, for which the enrichment ratio is 2.56.
For the variant SPFN, the enrichment ratio is no more than 0.25.
Turning to ACHR, the enrichment ratio is no more than 0.25.
As for MCHQ, the enrichment ratio was no more than 0.25.
Consider FMEW, for which the enrichment ratio is no more than 0.25.
For ERFY, the enrichment ratio was no more than 0.25.
The result for LRPR reads no more than 0.25.
In the case of LISC, the enrichment ratio is no more than 0.25.
Regarding HMCL, the enrichment ratio was 2.41.
QEMT: the enrichment ratio is 5.12.
In the case of SPLT, the enrichment ratio was no more than 0.25.
For SEMT, the enrichment ratio was 20.
Next, STLA: 10.9.
The result for SLMT reads no more than 0.25; that for SQMT, 22.7.
Regarding STLT, the enrichment ratio stood at 12.3.
As to KYMT, the enrichment ratio was no more than 0.25.
The result for SRMT reads 0.372; that for SIMT, 7.68; that for SWMT, no more than 0.25.
As for STMT, the enrichment ratio worked out at 16.6.
For INDV, the enrichment ratio is no more than 0.25.
As for LNTQ, the enrichment ratio is no more than 0.25.
Next, PDCH: no more than 0.25; PGNF: no more than 0.25; DWKT: no more than 0.25.
The result for EFCG reads no more than 0.25.
The result for KSIH reads no more than 0.25; that for KPAG, no more than 0.25; that for LQSG, no more than 0.25.
Consider EPRQ, for which the enrichment ratio is no more than 0.25.
In the case of TQPT, the enrichment ratio is no more than 0.25.
The result for WMMI reads no more than 0.25; that for IPNH, no more than 0.25; that for PVYK, no more than 0.25.
As for TQQM, the enrichment ratio was 17.5.
Regarding SMRM, the enrichment ratio was no more than 0.25.
On to SMGM, for which the enrichment ratio was determined as 5.78.
Turning to RGQM, the enrichment ratio was no more than 0.25.
Next, SMQM: 20.4; DWQM: no more than 0.25.
Regarding SGQM, the enrichment ratio was 14.7.
In the case of FQQM, the enrichment ratio is no more than 0.25.
The result for SGQK reads no more than 0.25; that for LAQM, no more than 0.25.
For the variant KAQM, the enrichment ratio was no more than 0.25.
As to TLQM, the enrichment ratio is 15.4.
As for IDFL, the enrichment ratio is no more than 0.25.
Turning to SWLW, the enrichment ratio was no more than 0.25.
Consider FYKC, for which the enrichment ratio was no more than 0.25.
Turning to FEKG, the enrichment ratio was no more than 0.25.
Next, DDSK: no more than 0.25.
As to RTPK, the enrichment ratio was no more than 0.25.
The result for TQKM reads no more than 0.25; that for MGAV, 5.2.
Consider YTQM, for which the enrichment ratio is no more than 0.25.
On to FSQM, for which the enrichment ratio is no more than 0.25.
Next, SPQM: no more than 0.25; TSQM: 24; TTQM: 12.5.
Next, SRQM: no more than 0.25; FCQM: no more than 0.25; STQM: 12.8.
As for LTQM, the enrichment ratio is no more than 0.25.
With KYQM, the enrichment ratio was no more than 0.25.
As for SCQM, the enrichment ratio is 30.8.
KSQM: the enrichment ratio was no more than 0.25.
Next, RPSF: no more than 0.25; GPMM: no more than 0.25; AHKW: no more than 0.25.
PCPS: the enrichment ratio was no more than 0.25.
As to AQDI, the enrichment ratio was no more than 0.25.
On to SAQM, for which the enrichment ratio was found to be 8.97.
With SQQM, the enrichment ratio was 15.9.
With SLQM, the enrichment ratio worked out at 7.14.
Turning to HIPP, the enrichment ratio is no more than 0.25.
For the variant TDCL, the enrichment ratio is 1.96.
In the case of KHNK, the enrichment ratio was no more than 0.25.
Next, YPTR: no more than 0.25; YCAA: no more than 0.25; QASG: 17.4.
For the variant QRSG, the enrichment ratio is no more than 0.25.
Regarding KASG, the enrichment ratio was no more than 0.25.
For NASN, the enrichment ratio is no more than 0.25.
Regarding QRSN, the enrichment ratio is no more than 0.25.
With FFSN, the enrichment ratio was no more than 0.25.
As for QGSN, the enrichment ratio came to 20.2.
Take QASN: the enrichment ratio was 11.4.
The result for FVSN reads no more than 0.25.
Consider GMMP, for which the enrichment ratio is no more than 0.25.
Take DWWS: the enrichment ratio is no more than 0.25.
RCNY: the enrichment ratio was no more than 0.25.
Turning to NNFP, the enrichment ratio is no more than 0.25.
Next, QNYN: no more than 0.25.
As to NSYV, the enrichment ratio is no more than 0.25.
The result for AVPN reads no more than 0.25; that for FCMQ, 1.02.
Turning to QSDG, the enrichment ratio is 11.8.
With TVDG, the enrichment ratio is no more than 0.25.
For the variant QVDG, the enrichment ratio is 30.4.
Take TSDG: the enrichment ratio stood at 0.59.
Next, FTDG: no more than 0.25.
For the variant YTDG, the enrichment ratio was no more than 0.25.
With QGDG, the enrichment ratio stood at 11.8.
In the case of KSDG, the enrichment ratio is no more than 0.25.
On to PVDG, for which the enrichment ratio was no more than 0.25.
Next, FCDG: no more than 0.25; QTDG: 13.5; FFDG: no more than 0.25.
As for LTLA, the enrichment ratio is no more than 0.25.
Regarding HNKA, the enrichment ratio was no more than 0.25.
As for AFKV, the enrichment ratio was no more than 0.25.
The result for RRQL reads no more than 0.25; that for RSSV, no more than 0.25.
For the variant VLVH, the enrichment ratio was no more than 0.25.
For TVDW, the enrichment ratio was no more than 0.25.
The result for MEFH reads 4.99.
As to TEFP, the enrichment ratio is no more than 0.25.
Consider QEFN, for which the enrichment ratio came out at 3.01.
Regarding TEFI, the enrichment ratio was 9.19.
As to TEFS, the enrichment ratio amounted to 10.9.
Consider TEFQ, for which the enrichment ratio came out at 8.52.
Next, TEFN: 18.2.
For the variant TEFC, the enrichment ratio was determined as 14.4.
The result for TEFA reads 11.3; that for MEFN, 7.67; that for TEFH, 12.1.
For QEFH, the enrichment ratio is no more than 0.25.
For GKHH, the enrichment ratio was no more than 0.25.
Turning to NVPN, the enrichment ratio is no more than 0.25.
For the variant VKNT, the enrichment ratio was no more than 0.25.
The result for GVCV reads 3.13; that for AWFR, no more than 0.25.
As to RMDG, the enrichment ratio was no more than 0.25.
Next, DDGS: no more than 0.25.
Consider LMRD, for which the enrichment ratio is no more than 0.25.
The result for FKNL reads no more than 0.25.
As for FPYE, the enrichment ratio was no more than 0.25.
HPWR: the enrichment ratio was no more than 0.25.
Consider WNMS, for which the enrichment ratio was no more than 0.25.
As to NTFG, the enrichment ratio was no more than 0.25.
For NEFG, the enrichment ratio is no more than 0.25.
In the case of TEFG, the enrichment ratio is 19.
The result for MEFG reads 5.56; that for WVYE, no more than 0.25; that for PMID, no more than 0.25.
In the case of ANCG, the enrichment ratio amounted to 26.6.
ADCG: the enrichment ratio stood at 1.58.
Next, PGCG: no more than 0.25; TDCG: 13.4.
With NHCG, the enrichment ratio is no more than 0.25.
Consider TGCG, for which the enrichment ratio was determined as 24.4.
In the case of RGCG, the enrichment ratio is no more than 0.25.
Consider FDCG, for which the enrichment ratio is no more than 0.25.
AHCG: the enrichment ratio was determined as 15.3.
Turning to KDCG, the enrichment ratio is no more than 0.25.
Regarding AKCG, the enrichment ratio was 2.88.
Next, VHCG: no more than 0.25.
Next, AIDP: no more than 0.25; IFDW: no more than 0.25.
The result for PKQC reads no more than 0.25.
In the case of DRKW, the enrichment ratio is no more than 0.25.
Next, LGNW: no more than 0.25.
Regarding FFWM, the enrichment ratio is no more than 0.25.
On to FMLS, for which the enrichment ratio was no more than 0.25.
Take AHIG: the enrichment ratio was no more than 0.25.
The result for ANIG reads 29.2; that for ADIG, no more than 0.25; that for REKI, no more than 0.25.
Take KRHD: the enrichment ratio is no more than 0.25.
Take LMWD: the enrichment ratio is no more than 0.25.
